Bioassay records from PubChem.
Pol beta inh – qHTS Assay for Inhibitors of DNA Polymerase Beta | Potency, µM (series often up to 114 µM), without a hit: at the top dose activity change, negative = inhibition, actives largely listed as inhibitors | P06746 | hit rate 1.3% among 340,000 | Pol beta primer extension/strand displacement, fluorescence kinetic; note: % is set by controls: 0 for no effect and ±100 for the full control effect
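Curves were derived by four-parameter Hill fits of normalized qHTS data. The kinetic fluorescent primer-extension read was taken at 0 and 10 min after 50 nM substrate, following a 15 min room-temperature preincubation of 10 nM enzyme with compounds.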
WRN inhibitor – qHTS for Inhibitors of WRN Helicase; Bifunctional 3'-5' exonuclease/ATP-dependent helicase WRN (Homo sapiens), Q14191; Potency, µM (series often up to 114 µM), inactives show top-dose activity change, negative = inhibition, usual class: inhibitors; hit rate 0.46% among 360,000; WRN helicase unwinding, fluorescent forked duplex, kinetic; AID 651768, 2012; note: % is set by controls: 0 for no effect and ±100 for the full control effect; nearly all actives have a fitted effect of over 55% in size
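Screening of the MLSMR collection measured strand separation of a quenched forked DNA duplex (100 nM) by 20 nM WRN with 2 mM ATP, all final. Compounds were preincubated with enzyme 15 min at room temperature.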
Pol eta inh-1 – qHTS for Inhibitors of Polymerase Eta; Potency, µM (highest dose often 114 µM), for the others: top-dose activity change, negative = inhibition, most hits filed as inhibitors; AID 588591, 2011; recombinant Pol eta, fluorescent DNA replication assay; DNA polymerase eta (Homo sapiens), Q9Y253; hit rate 1.2% among 390,000; note: % is set by controls: 0 for no effect and ±100 for the full control effect
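Pol eta at 10 nM preincubated with compounds 15 min at room temperature; reaction started with fluorescent substrate (50 nM final) and read kinetically at 0 and 10 min.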
Pol iota inh – qHTS for Inhibitors of Polymerase Iota | DNA polymerase iota (Homo sapiens), Q9UNA4 | Pol iota fluorescent replication assay, 10 min | Potency, µM (doses to about 115 µM), for inactives: at the highest dose activity, negative = inhibition, most hits filed as inhibitors | hit rate 1% among 390,000
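Fluorescent replication assay read twice, at 0 min and 10 min after adding 50 nM (final) substrate. Enzyme (10 nM) and compounds were first incubated 15 min at room temperature; enzyme-free buffer wells were negative controls.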
FEN1 inh – qHTS Assay for the Inhibitors of Human Flap endonuclease 1 (FEN1); hit rate 0.35% among 390,000; AID 588795, 2011; Potency, µM (top dose mostly 114 µM), without a hit: at the top dose activity change, negative = inhibition, most hits filed as inhibitors; P39748; Recombinant FEN1 flap cleavage, fluorescence, 15 min; note: % is set by controls: 0 for no effect and ±100 for the full control effect; nearly all actives have a fitted effect of over 65% in size
Target sequence (P39748 whole entry, looked up): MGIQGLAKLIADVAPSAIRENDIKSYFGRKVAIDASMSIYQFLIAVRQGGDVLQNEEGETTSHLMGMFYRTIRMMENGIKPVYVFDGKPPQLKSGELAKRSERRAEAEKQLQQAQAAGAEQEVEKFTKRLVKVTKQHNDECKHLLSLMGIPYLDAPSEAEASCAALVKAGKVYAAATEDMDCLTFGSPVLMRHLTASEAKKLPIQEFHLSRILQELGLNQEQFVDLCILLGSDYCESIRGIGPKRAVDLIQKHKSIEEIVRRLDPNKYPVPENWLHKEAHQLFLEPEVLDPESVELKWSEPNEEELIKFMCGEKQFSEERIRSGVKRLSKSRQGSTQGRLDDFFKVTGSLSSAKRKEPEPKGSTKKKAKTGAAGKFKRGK
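Steps: FEN1 (10 nM) dispensed; compound added by pin tool; 15 min at room temperature; substrate added to 50 nM final; reads at 0 min and 15 min; data normalized and fitted (four-parameter Hill).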
Pol kappa inh-1 – qHTS for Inhibitors of Polymerase Kappa. purified Pol kappa, fluorescent DNA synthesis assay, 10 min. Potency, µM (doses to about 107 µM), for the others: at the highest dose activity, negative = inhibition, hits mostly inhibitors. hit rate 0.53% among 400,000. AID 588579, 2011; note: % is set by controls: 0 for no effect and ±100 for the full control effect
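Enzyme at 10 nM met test compounds for 15 min at room temperature. Substrate addition (50 nM final) began the reaction, which was monitored by fluorescence at 0 and 10 min.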
Pol kappa inh-2 – qHTS for Inhibitors of Polymerase Kappa: Confirmatory Assay for Cherry-picked Compounds; shares compounds with Pol eta inh-1; purified Pol-kappa, fluorescent strand-displacement substrate; Potency, µM, hits mostly inhibitors; hit rate 76% among 920; AID 720501, 2013
Pol eta inh-2 – qHTS for Inhibitors of Polymerase Eta: Confirmatory Assay for Cherry-picked Compounds. hit rate 64% among 2,600. Pol eta primer extension, TAMRA/BHQ fluorescence, 10 min. shares compounds with Pol eta inh-1. Potency, µM, most hits filed as inhibitors
An asterisk follows results filed as active; ? = inconclusive; nt = no result shown; [ ] = another dose, or the depositor's remark. This is a sample that favours compounds with a hit; in the whole collection about 2.4% have one here. Calls come from the whole dose curve; as a rule, active = well fitted curve in the direction sought with a large enough effect; inconclusive = small, poorly fitted or top-dose-only effect, or another doubt; inactive = no such curve, though single readings can be large; an effect the other way counts as inactive or inconclusive. Potency is the fitted concentration of half-maximal effect.

SMILES	Pol beta inh	WRN inhibitor	Pol eta inh-1	Pol iota inh	FEN1 inh	Pol kappa inh-1	Pol eta inh-2	others
N#CC1=C2SCN(Cc3ccccc3)CN2C(=O)CC1c1cccs1 (stereo not drawn)	?	0.1%	-20.7%	?	?	-44.2%	nt
COc1cc(/C=C/C(=O)c2ccc(NS(=O)(=O)c3ccc(C)cc3)cc2)cc(OC)c1O	-14.4%	?	10µM*	?	?	-12.9%	?
O=C(Nc1ccc(S(=O)(=O)Nc2ncccn2)cc1)C12CC3CC(CC(Cl)(C3)C1)C2	nt	-10.8%[11.6 µM]	17.8µM*	?	4.1%	?	30.1*	Pol kappa inh-2=16.8*
COc1ncc2nc(CCc3ccccc3)c(=O)n(Cc3cccs3)c2n1	nt	nt	nt	nt	nt	0.1%[60.1 µM]	nt
CC/C(C)=N/Nc1nc2c(c(=O)[nH]c(=O)n2C)n1CCc1ccccc1	-17.2%	-8.1%	-6.8%	58.8%	-10.3%	-6.3%	nt
C#Cc1ccc([C@H]2C=C(C(=O)O)O[C@@H](OCc3ccc(CO)cc3)C2)cc1	28.2µM*	-22.8%[57.1 µM]	35.5µM*	?	-7.0%	?	nt	Pol kappa inh-2=42.3*
CC(CCc1ccc(O)cc1)N1CCC(Oc2ccc(C(=O)N3CCCC3)cc2)CC1 (stereo not drawn)	?	-3.3%	4.4%	20.0%	-4.1%	-1.2%	nt
Cc1ccc(S(=O)(=O)N/N=C\c2ccc(C)o2)cc1	39.8µM*	-20.1%[11.6 µM]	44.7µM*	?	-5.0%	?	67.5*
N#Cc1ccc(CN2CCCC3(CCN(C(=O)c4cnccn4)CC3)C2)cc1	nt	nt	nt	nt	nt	0.0%[60.1 µM]	nt
Cn1nc(C(=O)Nc2ccc(S(=O)(=O)Nc3ncccn3)cc2)ccc1=O	-22.6%	-31.5%	28.2µM*	?	4.2%	?	67.5*
CCC(C)Oc1ccc(/C=C/c2[nH]c(=O)[nH]c(=O)c2[N+](=O)[O-])cc1OC (stereo not drawn)	4.4%	3.8%	-19.5%	?	-3.0%	-3.9%	nt
O=C(O)c1cccc(-n2cccc2C=C2C(=O)c3ccccc3C2=O)c1	?	?	15.8µM*	?	50.1µM*	-42.6%	75.7*
N#Cc1c(SCC(=O)Nc2nc3ccccc3s2)sc2c(O)cc(=O)[nH]c12	nt	39.8µM*	4.47µM*	6.31µM*	17.8µM*	12.6µM*	30.1*	Pol kappa inh-2=18.9*
CC(=O)c1ccc(Cc2cnc(N)s2)cc1	16.7%	-14.1%	0.9%	5.3%	-10.5%	-5.9%	nt
C/C=C/COC(=O)c1[nH]c2c(c1C)C(=O)CC(c1ccco1)C2 (stereo not drawn)	22.4µM*	?	22.4µM*	?	-2.7%	79.4µM*	?
CS(=O)(=O)c1ccc2nc(NC(=O)Nc3ccc(Cl)c(Cl)c3)sc2c1	-15.5%	-3.5%	-16.0%	138.9%	4.6%	-7.7%	nt
Cc1cc(C)n(CC(=O)NC2C(=O)N3C(C(=O)O)=C(CSc4nnc(C)s4)CSC23)n1 (stereo not drawn)	?	-9.0%[11.6 µM]	22.4µM*	-14.5%	0.2%	-15.2%	?
O=C(O)c1cc(N/N=C/c2ccc(N3CCOCC3)cc2)ccc1Cl	?	?	50.1µM*	?	11.0%	?	84.9*
Cc1ccc(OCC(=O)Nc2sc3c(c2C#N)CC(C)(C)NC3(C)C)cc1	-16.6%	2.7%	-3.9%	133.2%	0.7%	-6.7%	nt
Cc1cccc(OCC(=O)N/N=C/C=C/c2ccco2)c1	35.5µM*	-25.9%[57.1 µM]	?	?	-6.9%	?	?
CC(C(=O)N(C)C1CCS(=O)(=O)C1)N1C(=O)/C(=C/c2ccco2)SC1=S (stereo not drawn)	?	-26.3%	22.4µM*	31.6µM*	?	?	75.7*
O=C1[C@@H]2C[C@@H]3C[C@H]1C[C@@](O)(C3)C2	nt	nt	nt	nt	nt	4.7%[19.4 µM]	nt
O=C1c2cccc3c([N+](=O)[O-])ccc(c23)C(=O)N1Cc1cccnc1	15.8µM*	-12.6%	?	?	?	-10.2%	?
O=C1NC(=S)SC1=C1CCCC1	22.4µM*	44.7µM*	20µM*	?	79.4µM*	14.1µM*	?
CCN(C(=O)CN(C)S(=O)(=O)c1ccc2c(c1)c(=O)n(C)c(=O)n2C)c1ccc(OC)cc1	6.1%	nt	-3.1%	12.7%	12.9%	-0.3%	nt
SMILES	Pol beta inh	WRN inhibitor	Pol eta inh-1	Pol iota inh	FEN1 inh	Pol kappa inh-1	Pol eta inh-2	others
CC(=C/C(=O)O)/C=C/c1ccco1	?	-8.3%[11.6 µM]	?	89.1µM*	-15.0%	?	?
Cc1nc2c(oc3ccccc32)c(=O)o1	1.6%	-0.5%	-2.7%	7.8%	1.4%	-16.8%	nt
COc1ccc(Nc2c3c(nc4ccccc24)CCC3)cc1	0.1%	2.6%	-3.4%	68.4%	-17.0%	-15.6%	nt
COc1ccc2c(CNCCc3ccc(SC)cc3)c(C(=O)O)n(Cc3ccc(F)cc3)c2c1	1.8%	nt	-12.0%	-19.3%	-2.8%	-1.1%	nt
O=C(Nc1ccc(C(=O)O)cc1)/C(=C\c1ccco1)NC(=O)c1ccccc1	?	11.1%	10.6%	66.3%	2.7%	-1.4%	nt
CC(=O)c1ccc(N2CCN(S(=O)(=O)c3ccc(-c4coc(C)n4)cc3)CC2)cc1	44.7µM*	nt	79.4µM*	?	-6.4%	-4.1%[60.1 µM]	?
CC1=NN(c2ccc(Cl)c(C(=O)O)c2)C(=O)/C1=C\c1ccc(-c2ccc(C(=O)O)cc2)o1	15.8µM*	?	12.6µM*	?	?	?	?	Pol kappa inh-2=15*
CN(C)c1ncc2ncc(=O)n(Cc3cccs3)c2n1	nt	nt	nt	nt	nt	9.2%[60.1 µM]	nt
